Bioassay records as filed in PubChem BioAssay.
Most compounds without a hit are left out; they make up all but 3.1% or so of the library.
GDH-TPI counter-1 = counter-screen for M. tuberculosis FBA inhibitors: GDH-TPI coupled enzymes. GDH-TPI coupled enzyme counterscreen, NADH absorbance. inhibition, % at 4.8 µM. 360,000 tested, 1.2% active. AID 588335; in the data active means inhibition above about 30%
BioA inh = BioA (M. tuberculosis) enzyme inhibition; purified M. tuberculosis BioA enzyme, plate reader; inhibition, % at 9.99 µM; 360,000 tested, 0.096% active; in the data active means inhibition above about 40%
SARS 3CLpro inh = SARS-CoV 3CLpro protease inhibition | P0C6X7 | recombinant SARS-CoV 3CLpro, quenched FRET peptide cleavage | inhibition, % at 6 µM | 290,000 tested, 0.14% active | AID 1706; in the data active means inhibition above about 12%
FadD28 binding = blocks FadD28 binding to the bisubstrate probe; 360,000 tested, 0.22% active; fluorescence polarization; inhibition, % at 12.5 µM; in the data active means inhibition above about 8.5%, passing the limit was not always enough
FBA Mtb inh = inhibitors of M. tuberculosis fructose-bisphosphate aldolase | P9WQA3 | purified M. tuberculosis FBA, fluorescence read-out | inhibition, % at 1 µM | 360,000 tested, 2.3% active | AID 588726
Target sequence (P9WQA3 whole entry, looked up): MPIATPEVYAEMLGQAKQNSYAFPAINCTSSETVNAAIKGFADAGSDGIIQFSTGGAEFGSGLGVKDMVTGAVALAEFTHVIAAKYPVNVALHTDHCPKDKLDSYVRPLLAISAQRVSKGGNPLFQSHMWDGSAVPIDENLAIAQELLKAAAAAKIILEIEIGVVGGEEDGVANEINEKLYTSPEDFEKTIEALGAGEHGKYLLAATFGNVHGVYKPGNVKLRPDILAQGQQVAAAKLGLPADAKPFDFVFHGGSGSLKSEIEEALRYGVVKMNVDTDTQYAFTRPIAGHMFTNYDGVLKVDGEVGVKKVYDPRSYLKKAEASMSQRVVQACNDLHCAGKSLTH
Mtb FBA confirm = confirmation of M. tuberculosis fructose-bisphosphate aldolase inhibitors | purified M. tuberculosis FBA, fluorescence read-out | 5,600 tested, 78% active | inhibition, % at 1 µM | shares compounds with FBA Mtb inh
GDH-TPI counter-2 = GDH-TPI inhibition counter-screen for FBA inhibitors. shares compounds with FBA Mtb inh. GDH-TPI coupled enzyme counterscreen, fluorescence. inhibition, % at 1 µM. 5,600 tested, 81% active; in the data active means inhibition above about 10%
GDH-TPI dose = GDH-TPI dose response counter-screen for Mtb FBA; IC50, µM; GDH-TPI coupled enzyme assay, fluorescence, artifact counterscreen; 170 tested, 79% active; shares compounds with FBA Mtb inh; call rule not given here
Hits are given with their value; 0 = inactive; - = no result shown; + = active, no number. Unless noted, no stated cut-off is given here; in the data, active means inhibition above about 27%; inactive means the rest.

SMILES | GDH-TPI counter-1 | BioA inh | SARS 3CLpro inh | FadD28 binding | FBA Mtb inh | Mtb FBA confirm | GDH-TPI counter-2 | others
CO[C@H]1CN(C)C(=O)c2cc(NS(=O)(=O)c3cccc(C)c3)ccc2OC[C@@H](C)NC[C@H]1C | - | 0 | - | - | - | - | -
COc1ccccc1CCC(=O)Nc1ccc2c(c1)c(=O)n(C)n2Cc1cccc(C(F)(F)F)c1 | 0 | 0 | - | 0 | 94 | + | 197
CN1CCN(C(=O)C[C@H]2C=C[C@H](NC(=O)Cc3ccccn3)[C@H](CO)O2)CC1 | - | 0 | - | - | - | - | -
c1ccc(-c2nc(-c3nccc4ccccc34)oc2-c2ccccc2)cc1 | 0 | - | 0 | 0 | 62.4 | 91.2 | 52.0
O=C(Nc1ccccc1)Nc1cccc(-c2cn3cccnc3n2)c1 | 0 | 0 | 0 | 0 | 0 | - | -
CC1=CC=CC2=NC(=O)CC(C)(C(=O)O)N12 (configuration not stated) | 0 | 0 | 0 | 0 | 102.7 | 0 | 13.6
C[C@H]1CN([C@@H](C)CO)C(=O)c2cc(C3=CCCCC3)cnc2O[C@H]1CN(C)C(=O)c1ccccn1 | - | 0 | - | - | - | - | -
CC(=O)N(C)C[C@H]1Oc2ncc(/C=C/c3ccccc3)cc2C(=O)N([C@H](C)CO)C[C@@H]1C | - | 0 | - | - | - | - | -
OCCOCCNc1ncnc2sc(-c3ccccc3)cc12 | 0 | 0 | 0 | 0 | 32.1 | 0 | 14.8
Cc1cccc2nc(-c3ccco3)c(Nc3ccc4c(c3)OCO4)n12 | 0 | 0 | 0 | 0 | 0 | - | -
Cn1c(=O)c2cc(NC(=S)NC3CC3)ccc2n1Cc1cccc(C(F)(F)F)c1 | 0 | 0 | - | 0 | 30 | 121 | 80
C[C@@H]1CN([C@@H](C)CO)C(=O)Cc2cc(NS(=O)(=O)c3ccc(F)cc3)ccc2O[C@H]1CN(C)S(=O)(=O)c1cn(C)cn1 | - | 0 | - | - | - | - | -
O=C(Nc1ccccc1)C1Cc2c(-c3ccc4c(c3)OCO4)ccnc2O1 (configuration not stated) | 0 | 0 | - | 0 | 46 | 143 | 146
O=C(c1cccn2c(=O)c3ccc(Cl)cc3nc12)N1CCC2(CC1)OCCO2 | 0 | 0 | 0 | 0 | 0 | - | -
O=C1CC(c2ccco2)CC2=C1C(c1ccccc1)n1nc(C(F)(F)F)nc1N2 (configuration not stated) | 0 | 0 | 0 | 0 | 27.6 | 64.0 | 53.3
O=C(C[C@@H]1CC[C@@H](NC(=O)c2ccncc2)[C@H](CO)O1)Nc1ccccc1 | - | 0 | - | - | - | - | -
CCCCNC(=O)c1ccc2c(SCC(=O)O)c3c(nc2c1)CCCC3 | 0 | 0 | 0 | 0 | 0 | - | -
CCc1ccc(-c2cc(C(=O)NCc3ccccn3)c3ccccc3n2)cc1 | 0 | - | 0 | 0 | 29.1 | 88.4 | 64.5
Cc1cccc2cc(C#N)c(NCCNC(=O)c3ccccc3)nc12 | 0 | 0 | - | 0 | 40 | + | +
COc1ccccc1N1C(=O)NC(=O)/C(=C/c2ccc3c4c(cccc24)CC3)C1=O | 0 | 0 | 0 | 0 | 37.7 | 0 | 0 | GDH-TPI dose=3.89
O=C1NC(=O)N(c2ccccc2)C(=O)/C1=C\c1ccc2c3c(cccc13)CC2 | - | - | 0 | - | - | - | -
CCCC(=O)Nc1cc(-c2nc3ncccc3o2)ccc1C | 0 | 0 | 0 | 0 | 60.4 | 98.6 | 64.9
CCOC(=O)N1CCc2cc(OC)c(OC)c3c2c1cc1cc(OC)c(OC)cc13 | 0 | - | - | 0 | 38 | 0 | 0 | GDH-TPI dose=5.5
CC(C)(C)c1ccc(C(=O)NCc2cccnc2)cc1 | 0 | - | 0 | 0 | 0 | - | -
O=C(CCC(=O)N(CC(=O)NC1CCCC1)c1ccc(F)cc1)Nc1nccs1 | 0 | 0 | 0 | 0 | 0 | - | -
SMILES | GDH-TPI counter-1 | BioA inh | SARS 3CLpro inh | FadD28 binding | FBA Mtb inh | Mtb FBA confirm | GDH-TPI counter-2 | others
CC(C)N1C(=O)/C(=C/C=C/c2ccco2)C(=O)N(Cc2ccco2)C1=O | 0 | 0 | 0 | 0 | 0 | - | -
CCOc1cc(C(=O)NCc2ccc3c(c2)OCO3)cc(OCC)c1OCC | 0 | 0 | 0 | 0 | 0 | - | -
CO[C@H]1CN(C)C(=O)c2ccc(NC(=O)C3CCOCC3)cc2OC[C@@H](C)N(C(=O)c2ccccc2)C[C@H]1C | - | 0 | - | - | - | - | -
O=C(Cc1ccncc1)NCC[C@@H]1CC[C@@H](NC(=O)C2CCCC2)[C@@H](CO)O1 | - | 0 | - | - | - | - | -
CC1(C)CC(=O)C2=C(C1)N(CCN1CCOCC1)C1=C(C(=O)CC(C)(C)C1)C2c1ccc(Cl)cc1 | 0 | 0 | 0 | 0 | 35.9 | 0 | 0 | GDH-TPI dose=4.61
Cc1cccc(C(=O)N(C)c2nnc(-c3ccncc3)s2)c1 | 0 | 0 | 0 | 0 | 0 | - | -
Cc1c(C)c2cc(Cl)c(OCC(=O)NCCCN3CCCC3=O)cc2oc1=O | 33.6 | 0 | - | 0 | 44.7 | 0 | 0 | GDH-TPI dose=7.07
CCOC(=O)c1[nH]c2ccc(OC)cc2c1C(SCC(=O)O)c1ccc(C(F)(F)F)cc1 (configuration not stated) | 0 | 0 | 0 | - | 55.0 | 131.6 | 84.7
CC(=O)Nc1ccc(S(=O)(=O)NCCOc2ccc(Cl)cc2C)cc1 | 0 | - | 0 | 0 | 0 | - | -
O=C(C1CCN(c2ccc(N3CCOCC3)nn2)CC1)N1CCN(c2ccc(F)cc2)CC1 | 0 | 0 | 0 | 0 | 34 | 39 | 32
Nn1c(=O)[nH]c2c([nH]c3ccccc32)c1=O | 0 | - | 0 | 0 | 27.5 | 107.5 | 85.8
CS(=O)(=O)Nc1ccc2c(c1)[C@@H]1C[C@H](CC(=O)NCc3cccc(F)c3)O[C@@H](CO)[C@@H]1O2 | - | 0 | - | - | - | - | -
CCOC(=O)c1cc2c(=O)n3ccccc3nc2n(CC2CCCO2)c1=NC(C)=O (configuration not stated) | 0 | 0 | 0 | 0 | - | - | -
Cc1oc(/N=C/c2ccc(O)cc2O)c(C#N)c1C | 0 | - | 0 | 0 | 71 | + | +
N#CCc1nn2c(-c3ccccc3)ccnc2c1C#N | 0 | 0 | 0 | - | 69 | 121 | 91
CCc1ccccc1NC(=O)COc1ccc2oc(-c3ccc(OC)cc3)cc(=O)c2c1 | 0 | 0 | 0 | 0 | 35.0 | 75.4 | 52.2
O=C1C=CC(=NN=C(c2ccccc2)c2ccccc2)C=C1 | - | - | - | 0 | 32 | 81 | 67
Cc1nc(NCc2ccco2)c2c3c(sc2n1)CCC3 | 0 | 0 | 0 | 0 | 0 | - | -
Cc1ccc(-c2cc(C(=O)Nc3ccccc3C(N)=O)c3ccccc3n2)o1 | 0 | 0 | - | 0 | 0 | - | -
CNc1cnc(-c2ccsc2)cn1 | 0 | 0 | - | 0 | 88 | 134 | 110
C[C@@H]1CN([C@@H](C)CO)C(=O)Cc2cc(NS(C)(=O)=O)ccc2O[C@@H]1CN(C)C | - | 0 | - | - | - | - | -
COCCNC(=O)C1(C)CCN(C(=O)c2ccc3c(c2)C(C)(C)CCC3(C)C)C1 (configuration not stated) | 0 | 0 | - | 0 | 27.2 | 0 | 0
